The values that follow come from article PMC7862700, “An all-to-all approach to the identification of sequence-specific readers for epigenetic DNA modifications on cytosine”.

What all share (test): DAPPL (digital affinity profiling via proximity ligation, sequencing); 10 mM Tris-HCl pH 7.5, 50 mM NaCl, 1 mM DTT, 4% glycerol, room temperature, 30 min; GST-TFs on glutathione beads, 16-mer random dsDNA library, 0.1% formaldehyde crosslink after washing; high values mean tight binding
The target in test [1] is T1, FLI1 (Homo sapiens, UniProt Q01543 1-452).
T1 sequence: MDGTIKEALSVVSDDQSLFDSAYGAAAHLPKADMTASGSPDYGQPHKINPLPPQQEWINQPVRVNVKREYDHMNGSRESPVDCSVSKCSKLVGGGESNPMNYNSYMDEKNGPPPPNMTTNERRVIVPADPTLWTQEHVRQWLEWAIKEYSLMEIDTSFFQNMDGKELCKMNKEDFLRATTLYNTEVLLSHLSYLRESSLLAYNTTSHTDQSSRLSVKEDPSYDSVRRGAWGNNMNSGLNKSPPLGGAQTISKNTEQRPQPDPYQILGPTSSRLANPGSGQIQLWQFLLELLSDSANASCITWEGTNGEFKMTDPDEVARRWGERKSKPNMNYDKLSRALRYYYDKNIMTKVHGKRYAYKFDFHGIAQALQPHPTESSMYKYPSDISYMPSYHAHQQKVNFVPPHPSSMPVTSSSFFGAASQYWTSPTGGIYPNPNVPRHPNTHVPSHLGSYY
The note with it: protein: recombinant; tags: N-terminal GST; dsDNA, one strand shown. A digest of the protocol: (§1)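 The binding signal reported is, for every hexamer, its read frequency for a factor over its read frequency for the tag-only sample. Reads came from pools of yeast-expressed, GST-fused human transcription factors on glutathione beads, barcoded with DNA and mixed with that sample, which were incubated with 200 nmole of a random double-stranded 16-mer DNA library in Tris/NaCl/DTT/glycerol buffer at room temperature for 30 min. After washing, the pools were crosslinked with 0.1% formaldehyde, proximity-ligated with BsaI/T4 ligase for 1 h at 37 °C, PCR-amplified and sequenced on an Illumina NextSeq500.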

The target in test [2] is T2, ELK1 (Homo sapiens, UniProt P19419 1-428).
T2 sequence: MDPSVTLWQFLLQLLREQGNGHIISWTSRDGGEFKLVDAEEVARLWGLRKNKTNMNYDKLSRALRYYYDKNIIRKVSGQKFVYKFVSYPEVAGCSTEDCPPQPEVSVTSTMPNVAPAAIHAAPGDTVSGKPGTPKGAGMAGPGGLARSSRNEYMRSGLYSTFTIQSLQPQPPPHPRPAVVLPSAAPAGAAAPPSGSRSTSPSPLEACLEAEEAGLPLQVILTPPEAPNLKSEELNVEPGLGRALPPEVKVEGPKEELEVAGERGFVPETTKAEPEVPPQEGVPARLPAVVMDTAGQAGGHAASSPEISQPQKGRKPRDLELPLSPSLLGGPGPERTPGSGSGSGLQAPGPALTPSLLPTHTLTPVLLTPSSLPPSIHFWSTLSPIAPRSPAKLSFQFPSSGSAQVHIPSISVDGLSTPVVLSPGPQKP
The note with it: protein: recombinant; tags: N-terminal GST; dsDNA, one strand shown. A digest of the protocol:
as §1

Test [3] concerns the target T3, GABPA (Homo sapiens, UniProt Q06546 1-454).
T3 sequence: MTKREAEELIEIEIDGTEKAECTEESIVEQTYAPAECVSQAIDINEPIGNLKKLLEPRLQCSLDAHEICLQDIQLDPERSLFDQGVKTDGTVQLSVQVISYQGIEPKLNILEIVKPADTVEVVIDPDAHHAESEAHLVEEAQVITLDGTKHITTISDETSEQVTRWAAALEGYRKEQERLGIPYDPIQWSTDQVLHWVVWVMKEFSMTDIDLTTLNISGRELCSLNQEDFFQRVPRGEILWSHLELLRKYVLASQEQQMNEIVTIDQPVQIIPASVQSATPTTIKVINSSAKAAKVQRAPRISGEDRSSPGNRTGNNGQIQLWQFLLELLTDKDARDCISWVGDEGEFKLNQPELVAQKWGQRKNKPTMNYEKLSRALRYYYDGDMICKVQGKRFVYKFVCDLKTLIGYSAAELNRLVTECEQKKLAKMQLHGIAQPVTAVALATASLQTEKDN
The following applies: protein: recombinant; tags: N-terminal GST; dsDNA, one strand shown. A digest of the protocol: as §1

Test [4] addresses T4, ERG (Homo sapiens, UniProt P11308 1-479).
T4 sequence: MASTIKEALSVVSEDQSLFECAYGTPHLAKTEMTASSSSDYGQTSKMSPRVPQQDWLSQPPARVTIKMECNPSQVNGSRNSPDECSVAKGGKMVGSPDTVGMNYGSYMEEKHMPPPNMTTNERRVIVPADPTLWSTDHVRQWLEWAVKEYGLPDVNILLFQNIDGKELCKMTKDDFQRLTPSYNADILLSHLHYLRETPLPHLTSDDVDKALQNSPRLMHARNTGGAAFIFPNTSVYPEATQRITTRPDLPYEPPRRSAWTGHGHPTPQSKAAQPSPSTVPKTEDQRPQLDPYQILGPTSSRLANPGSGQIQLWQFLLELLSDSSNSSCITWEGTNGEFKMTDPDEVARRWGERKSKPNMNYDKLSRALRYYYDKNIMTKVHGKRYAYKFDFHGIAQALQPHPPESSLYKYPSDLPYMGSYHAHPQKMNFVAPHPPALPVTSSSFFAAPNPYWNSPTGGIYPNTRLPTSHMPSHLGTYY
The following applies: protein: recombinant; tags: N-terminal GST; dsDNA, one strand shown. A digest of the protocol: as §1

The target of test [5] is ELF1 (Homo sapiens, UniProt P32519 1-619). The following applies: protein: recombinant; tags: N-terminal GST; dsDNA, one strand shown. A digest of the protocol: as §1
Sequence of ELF1 (P32519 whole entry): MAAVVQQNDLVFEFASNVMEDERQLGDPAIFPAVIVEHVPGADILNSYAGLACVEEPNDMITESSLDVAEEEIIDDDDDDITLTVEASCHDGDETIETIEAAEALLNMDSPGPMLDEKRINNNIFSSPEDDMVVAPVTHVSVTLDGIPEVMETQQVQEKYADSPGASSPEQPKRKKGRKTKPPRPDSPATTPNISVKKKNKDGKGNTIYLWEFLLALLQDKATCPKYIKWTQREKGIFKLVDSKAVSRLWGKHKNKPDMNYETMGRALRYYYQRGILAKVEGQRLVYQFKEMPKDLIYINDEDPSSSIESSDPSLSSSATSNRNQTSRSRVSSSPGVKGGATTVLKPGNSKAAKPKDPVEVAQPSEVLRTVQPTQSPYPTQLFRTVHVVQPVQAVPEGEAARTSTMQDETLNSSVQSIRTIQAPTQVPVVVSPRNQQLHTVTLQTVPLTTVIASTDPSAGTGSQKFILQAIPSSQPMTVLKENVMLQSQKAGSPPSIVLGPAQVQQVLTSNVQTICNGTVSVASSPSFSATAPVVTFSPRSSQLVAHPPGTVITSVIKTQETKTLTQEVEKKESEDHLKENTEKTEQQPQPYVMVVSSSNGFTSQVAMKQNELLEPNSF
Test [6] concerns the target T5, EHF (Homo sapiens, UniProt Q9NZC4 1-300).
T5 sequence: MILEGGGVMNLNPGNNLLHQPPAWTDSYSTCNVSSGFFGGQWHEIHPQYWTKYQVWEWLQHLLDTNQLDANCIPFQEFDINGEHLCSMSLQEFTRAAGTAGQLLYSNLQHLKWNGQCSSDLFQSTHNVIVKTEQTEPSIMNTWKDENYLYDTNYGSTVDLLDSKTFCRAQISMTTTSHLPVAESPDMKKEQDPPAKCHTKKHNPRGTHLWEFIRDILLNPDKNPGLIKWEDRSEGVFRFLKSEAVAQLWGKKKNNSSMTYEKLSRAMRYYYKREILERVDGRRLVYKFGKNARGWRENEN
The note with it: protein: recombinant; tags: N-terminal GST; dsDNA, one strand shown. A digest of the protocol:
as §1

Test [7] has as its target SPI1 (Homo sapiens, UniProt P17947 1-270). The following applies: protein: recombinant; tags: N-terminal GST; dsDNA, one strand shown. A digest of the protocol: as §1
Test [8] deals with SPIB (Homo sapiens, UniProt Q01892 1-262). The note with it: protein: recombinant; tags: N-terminal GST; dsDNA, one strand shown. A digest of the protocol: as §1
Sequence of SPIB (Q01892 whole entry): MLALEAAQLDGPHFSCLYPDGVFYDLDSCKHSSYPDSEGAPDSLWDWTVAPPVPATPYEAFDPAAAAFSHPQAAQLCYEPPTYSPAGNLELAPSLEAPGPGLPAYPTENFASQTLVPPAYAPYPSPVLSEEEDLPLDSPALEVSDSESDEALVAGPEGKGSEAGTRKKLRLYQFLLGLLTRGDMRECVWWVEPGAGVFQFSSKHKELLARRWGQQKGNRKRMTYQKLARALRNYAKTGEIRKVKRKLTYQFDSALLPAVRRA
For test [9], the target named is T6, ELK3 (Homo sapiens, UniProt P41970 1-407).
T6 sequence: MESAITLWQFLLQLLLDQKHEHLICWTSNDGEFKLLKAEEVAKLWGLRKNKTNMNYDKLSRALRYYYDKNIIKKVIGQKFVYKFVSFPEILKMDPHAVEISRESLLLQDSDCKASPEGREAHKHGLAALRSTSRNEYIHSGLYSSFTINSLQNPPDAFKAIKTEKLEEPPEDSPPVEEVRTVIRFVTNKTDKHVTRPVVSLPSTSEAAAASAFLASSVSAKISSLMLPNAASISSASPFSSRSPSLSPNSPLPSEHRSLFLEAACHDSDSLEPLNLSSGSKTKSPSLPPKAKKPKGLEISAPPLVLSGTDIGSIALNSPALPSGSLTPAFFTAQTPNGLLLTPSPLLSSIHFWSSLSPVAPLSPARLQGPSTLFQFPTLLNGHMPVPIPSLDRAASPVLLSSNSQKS
The note with it: protein: recombinant; tags: N-terminal GST; dsDNA, one strand shown. A digest of the protocol: as §1

For test [10], the target named is T7, FEV (Homo sapiens, UniProt Q99581 1-238).
T7 sequence: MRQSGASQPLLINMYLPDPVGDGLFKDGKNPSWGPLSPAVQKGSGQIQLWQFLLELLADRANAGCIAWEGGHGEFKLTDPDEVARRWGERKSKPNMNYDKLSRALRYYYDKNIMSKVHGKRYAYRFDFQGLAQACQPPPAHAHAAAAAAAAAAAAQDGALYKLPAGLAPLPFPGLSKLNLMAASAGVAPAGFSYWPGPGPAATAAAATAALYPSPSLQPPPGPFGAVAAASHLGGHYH
The note with it: protein: recombinant; tags: N-terminal GST; dsDNA, one strand shown. A digest of the protocol:
as §1

Test [11] addresses ETV5 (Homo sapiens, UniProt P41161 1-510). The following applies: protein: recombinant; tags: N-terminal GST; dsDNA, one strand shown. A digest of the protocol: as §1
Test [12] deals with HSF1 (Homo sapiens, UniProt Q00613 1-529). The note with it: protein: recombinant; tags: N-terminal GST; chain copies: 3; dsDNA, one strand shown. A digest of the protocol: as §1
Sequence of HSF1 (Q00613 whole entry): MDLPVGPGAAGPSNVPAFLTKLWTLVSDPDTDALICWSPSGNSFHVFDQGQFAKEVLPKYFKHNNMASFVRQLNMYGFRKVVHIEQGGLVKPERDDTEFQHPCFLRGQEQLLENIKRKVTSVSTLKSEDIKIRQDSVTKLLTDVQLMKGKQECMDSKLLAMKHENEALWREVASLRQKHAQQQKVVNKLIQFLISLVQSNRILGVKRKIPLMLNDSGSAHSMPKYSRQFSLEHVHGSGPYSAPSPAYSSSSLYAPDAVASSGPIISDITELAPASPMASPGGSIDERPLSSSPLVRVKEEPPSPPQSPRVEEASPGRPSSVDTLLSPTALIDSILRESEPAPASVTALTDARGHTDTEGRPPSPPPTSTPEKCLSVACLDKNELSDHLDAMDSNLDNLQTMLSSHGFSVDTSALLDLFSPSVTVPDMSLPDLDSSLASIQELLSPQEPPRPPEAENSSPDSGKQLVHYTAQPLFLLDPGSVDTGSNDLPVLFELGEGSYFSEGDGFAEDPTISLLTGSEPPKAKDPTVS
Test [13] concerns the target T8, SPIC (Homo sapiens, UniProt Q8N5J4 1-248).
T8 sequence: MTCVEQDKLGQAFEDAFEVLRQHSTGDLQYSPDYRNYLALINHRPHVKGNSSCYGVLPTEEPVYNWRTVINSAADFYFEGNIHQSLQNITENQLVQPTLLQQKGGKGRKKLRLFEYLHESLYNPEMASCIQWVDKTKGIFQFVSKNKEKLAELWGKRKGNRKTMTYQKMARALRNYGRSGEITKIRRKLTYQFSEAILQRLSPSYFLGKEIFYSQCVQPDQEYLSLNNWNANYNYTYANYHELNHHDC
The note with it: protein: recombinant; tags: N-terminal GST; dsDNA, one strand shown. A digest of the protocol: as §1

Test [14] has as its target ELF4 (Homo sapiens, UniProt Q99607 1-663). The note with it: protein: recombinant; tags: N-terminal GST; dsDNA, one strand shown. A digest of the protocol: as §1
The target of test [15] is T9, ELK4 (Homo sapiens, UniProt P28324-2 1-405).
T9 sequence: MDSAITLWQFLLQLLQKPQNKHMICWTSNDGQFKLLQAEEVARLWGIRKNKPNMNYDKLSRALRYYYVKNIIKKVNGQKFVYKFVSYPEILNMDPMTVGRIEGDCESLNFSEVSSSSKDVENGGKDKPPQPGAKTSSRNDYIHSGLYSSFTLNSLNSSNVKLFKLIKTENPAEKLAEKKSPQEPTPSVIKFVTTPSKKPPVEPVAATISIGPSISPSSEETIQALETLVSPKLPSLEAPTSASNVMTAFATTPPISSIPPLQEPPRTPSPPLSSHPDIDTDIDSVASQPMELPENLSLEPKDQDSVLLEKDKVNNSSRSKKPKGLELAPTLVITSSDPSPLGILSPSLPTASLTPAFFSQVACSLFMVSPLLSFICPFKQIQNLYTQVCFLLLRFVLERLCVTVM
The note with it: protein: recombinant; tags: N-terminal GST; dsDNA, one strand shown. A digest of the protocol: as §1

In test [16] the target is T10, ETV2 (Homo sapiens, UniProt O00321 1-342).
T10 sequence: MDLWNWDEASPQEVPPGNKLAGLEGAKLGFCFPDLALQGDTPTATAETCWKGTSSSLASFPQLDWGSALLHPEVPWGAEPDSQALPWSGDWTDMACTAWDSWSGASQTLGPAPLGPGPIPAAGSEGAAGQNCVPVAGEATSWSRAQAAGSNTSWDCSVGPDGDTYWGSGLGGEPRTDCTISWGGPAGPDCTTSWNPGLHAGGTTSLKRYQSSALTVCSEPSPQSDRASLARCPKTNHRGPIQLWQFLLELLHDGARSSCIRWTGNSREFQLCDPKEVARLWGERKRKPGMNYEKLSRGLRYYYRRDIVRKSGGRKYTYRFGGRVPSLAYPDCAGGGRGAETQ
The following applies: protein: recombinant; tags: N-terminal GST; dsDNA, one strand shown. A digest of the protocol: as §1

For test [17], the target named is CRX (Homo sapiens, UniProt O43186 1-299). The note with it: protein: recombinant; tags: N-terminal GST; dsDNA, one strand shown. A digest of the protocol:
as §1

Test [18] addresses ETV1 (Homo sapiens, UniProt P50549 1-477). The note with it: protein: recombinant; tags: N-terminal GST; dsDNA, one strand shown. A digest of the protocol:
as §1

Sequence of ELF4 (Q99607 whole entry): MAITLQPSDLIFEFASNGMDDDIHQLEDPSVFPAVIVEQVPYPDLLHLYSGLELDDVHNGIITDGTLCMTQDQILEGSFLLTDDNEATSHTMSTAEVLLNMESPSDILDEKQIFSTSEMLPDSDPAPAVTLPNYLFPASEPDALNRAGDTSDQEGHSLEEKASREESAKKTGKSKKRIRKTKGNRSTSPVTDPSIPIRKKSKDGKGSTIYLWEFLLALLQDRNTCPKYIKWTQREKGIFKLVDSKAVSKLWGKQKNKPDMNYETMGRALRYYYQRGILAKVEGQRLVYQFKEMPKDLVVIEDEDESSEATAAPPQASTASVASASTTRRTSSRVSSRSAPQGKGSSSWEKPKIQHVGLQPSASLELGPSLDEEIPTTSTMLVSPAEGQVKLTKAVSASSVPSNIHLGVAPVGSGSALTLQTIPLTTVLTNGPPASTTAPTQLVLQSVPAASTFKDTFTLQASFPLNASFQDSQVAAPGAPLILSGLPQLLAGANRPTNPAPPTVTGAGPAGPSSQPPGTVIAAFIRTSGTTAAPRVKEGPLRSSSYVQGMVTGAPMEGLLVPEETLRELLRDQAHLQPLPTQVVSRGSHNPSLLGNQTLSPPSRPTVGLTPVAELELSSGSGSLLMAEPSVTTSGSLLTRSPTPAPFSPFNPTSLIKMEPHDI
Sequence of ETV5 (P41161 whole entry): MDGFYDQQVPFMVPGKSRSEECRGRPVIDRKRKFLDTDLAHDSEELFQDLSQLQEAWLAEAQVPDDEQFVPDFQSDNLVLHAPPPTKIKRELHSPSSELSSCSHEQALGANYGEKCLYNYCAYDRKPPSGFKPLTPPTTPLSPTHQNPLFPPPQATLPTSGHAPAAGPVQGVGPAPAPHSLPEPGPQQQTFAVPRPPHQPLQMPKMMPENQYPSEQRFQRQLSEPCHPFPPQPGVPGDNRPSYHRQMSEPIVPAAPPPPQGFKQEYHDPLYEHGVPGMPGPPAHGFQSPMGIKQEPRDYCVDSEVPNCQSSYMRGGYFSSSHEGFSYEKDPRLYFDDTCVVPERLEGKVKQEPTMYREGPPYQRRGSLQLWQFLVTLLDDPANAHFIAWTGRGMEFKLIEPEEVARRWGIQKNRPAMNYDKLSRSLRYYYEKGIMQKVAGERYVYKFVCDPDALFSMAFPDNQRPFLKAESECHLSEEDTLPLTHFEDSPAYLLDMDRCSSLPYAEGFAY
Sequence of ETV1 (P50549 whole entry): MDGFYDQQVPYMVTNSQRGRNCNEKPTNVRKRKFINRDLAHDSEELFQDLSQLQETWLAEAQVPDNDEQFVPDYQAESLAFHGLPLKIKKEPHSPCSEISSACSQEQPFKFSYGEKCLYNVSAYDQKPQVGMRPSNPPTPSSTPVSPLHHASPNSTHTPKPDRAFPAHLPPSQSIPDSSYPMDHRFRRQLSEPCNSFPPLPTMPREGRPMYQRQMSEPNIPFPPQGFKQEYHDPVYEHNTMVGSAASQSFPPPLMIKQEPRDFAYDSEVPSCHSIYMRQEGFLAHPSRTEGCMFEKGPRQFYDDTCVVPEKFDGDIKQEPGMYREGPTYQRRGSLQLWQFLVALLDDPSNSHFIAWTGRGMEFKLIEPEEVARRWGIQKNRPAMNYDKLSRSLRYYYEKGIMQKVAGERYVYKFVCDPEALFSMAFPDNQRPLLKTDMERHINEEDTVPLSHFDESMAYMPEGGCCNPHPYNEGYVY
Sequence of CRX (O43186 whole entry): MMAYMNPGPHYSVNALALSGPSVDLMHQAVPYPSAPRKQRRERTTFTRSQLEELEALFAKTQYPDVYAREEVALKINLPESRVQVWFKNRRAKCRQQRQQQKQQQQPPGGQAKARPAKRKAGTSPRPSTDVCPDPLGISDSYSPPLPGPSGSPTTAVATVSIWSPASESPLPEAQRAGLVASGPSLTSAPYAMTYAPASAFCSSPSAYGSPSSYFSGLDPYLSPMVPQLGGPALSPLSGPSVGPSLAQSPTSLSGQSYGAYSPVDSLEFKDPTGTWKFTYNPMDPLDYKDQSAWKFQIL

Take TTACGA: the binding signal in test [1] was 1.21 fold enrichment (6-mer frequency, TF over GST control); in test [2], 1.14 fold enrichment (6-mer frequency, TF over GST control); in test [3], 1.18 fold enrichment (6-mer frequency, TF over GST control); in test [4] it was 1.06 fold enrichment (6-mer frequency, TF over GST control); in [5] it was 1.14 fold enrichment (6-mer frequency, TF over GST control); in test [6], 1.07 fold enrichment (6-mer frequency, TF over GST control). For the same sequence, the binding signal in test [7] is 1.09 fold enrichment (6-mer frequency, TF over GST control); in test [8] it was 1.07 fold enrichment (6-mer frequency, TF over GST control); in test [9], 1.09 fold enrichment (6-mer frequency, TF over GST control); in [10], 1.11 fold enrichment (6-mer frequency, TF over GST control); in test [11], 1.07 fold enrichment (6-mer frequency, TF over GST control); in test [12], 1.46 fold enrichment (6-mer frequency, TF over GST control). For the same sequence, the binding signal in [13] was 1.02 fold enrichment (6-mer frequency, TF over GST control); in test [14], 1.16 fold enrichment (6-mer frequency, TF over GST control); in test [15] it was 1.16 fold enrichment (6-mer frequency, TF over GST control); in test [16], 1.17 fold enrichment (6-mer frequency, TF over GST control); in test [17], 1.89 fold enrichment (6-mer frequency, TF over GST control); in test [18] it was 1.16 fold enrichment (6-mer frequency, TF over GST control).
